Assay outcomes as filed in PubChem.
NS1 function inh: qHTS Assay for Inhibitors of Influenza NS1 Protein Function. Potency, µM (top dose mostly 46.1 µM), for inactives: top-dose activity, positive = more growth. hit rate 0.4% among 270,000. AID 2326, 2010; calls by dose curve; further: potency means the concentration at half of the fitted maximal effect; actives are rising curves; nearly all actives have a fitted effect of over 50% in size
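Compounds were scored for reversing the slow growth caused by influenza A NS1 in S. cerevisiae, measured by optical density at 600 nm. Assay medium contained 2% galactose at pH 6.0; NS1-free yeast of the same strain were the positive control.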
Pf growth 48h: Primary qHTS for delayed death inhibitors of the malarial parasite plastid, 48 hour incubation. hit rate 5.9% among 310,000. P. falciparum luciferase growth in erythrocytes, 48 h. Potency, µM (highest dose often 28.7 µM), inactives show at the top dose activity change, negative = inhibition, actives largely listed as inhibitors; further: potency means the concentration at half of the fitted maximal effect; on the % scale 0 is the no-effect control and ±100 the full control effect
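Firefly luciferase activity from engineered P. falciparum reports growth; inhibitors lower the luminescent signal. Cultures contained 2% hematocrit erythrocytes at 0.1% final parasitemia.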
CHX counter: Cycloheximide Counterscreen for Small Molecule Inhibitors of Shiga Toxin; cell reporter, cycloheximide protein synthesis inhibition counterscreen; max response, %; hit rate 12% among 300,000; AID 2314, 2010; in the data active means max response mostly above about 13%, no sharp cut-off; inactive means mostly below about 14%; further: read at 38.3 µM for the half of the compounds with a filed dose; 0% is about no effect
Shiga inhibitor: A qHTS for Small Molecule Inhibitors of Shiga Toxin. Vero cells, Shiga toxin protein synthesis inhibition reporter. inhibition, % at 38.7 µM. hit rate 9.2% among 290,000; in the data active means inhibition mostly above about 28%, no sharp cut-off; inactive means mostly below about 43%; further: 0% is about no effect
Pf growth 96h: Primary qHTS for delayed death inhibitors of the malarial parasite plastid, 96 hour incubation. P. falciparum luciferase reporter growth, 96 h. Potency, µM (doses to about 28.7 µM), for the others: at the highest dose activity change, negative = inhibition, most hits filed as inhibitors. hit rate 6.9% among 320,000; further: potency means the concentration at half of the fitted maximal effect; on the % scale 0 is the no-effect control and ±100 the full control effect
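Erythrocytes infected with luciferase-expressing P. falciparum were dispensed at 2% hematocrit and 0.05% parasitemia (final), then incubated with compounds 96 hours at 37 C in 5% CO2. Luminescence after detection reagent addition reported growth.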
Sm TGR inh: qHTS Assay for the Inhibitors of Schistosoma Mansoni Peroxiredoxins; hit rate 3% among 360,000; Schistosoma mansoni thioredoxin glutathione reductase (TGR), Q962Y6; purified TGR, DTNB reduction, TNB absorbance 405 nm; Potency, µM (titrated, usually from 114 µM), inactives show at the top dose activity change, negative = inhibition, actives largely listed as inhibitors; further: potency means the concentration at half of the fitted maximal effect; on the % scale 0 is the no-effect control and ±100 the full control effect; nearly all actives have a fitted effect of over 60% in size
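Kinetic colorimetric format: TGR-catalysed, NADPH-driven DTNB reduction monitored via TNB absorbance. Enzyme dispensed at 20 nM; compound exposure 15 min at room temperature before reaction start.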
An asterisk follows results filed as active. This is a sample that favours compounds with a hit; in the whole collection about 21% have one here. Unless noted, the call rests on the fitted dose curve; in most records, active means well fitted curve in the direction sought with a large enough effect; inconclusive means small, poorly fitted or top-dose-only effect, or another doubt; inactive means no such curve, though single readings can be large; an effect the other way counts as inactive or inconclusive.

What do the screens show for `CC1CCCCC1NC(=O)COC(=O)/C=C/c1ccco1` (centres undefined)?
Pf growth 48h: 19%; Pf growth 96h: 22%; Sm TGR inh: 40µM*

How did O=C(O)c1ccc(N=c2oc3cc(O)ccc3cc2C(=O)NCc2ccccc2)cc1 do in these assays?
Pf growth 48h: -28%; CHX counter: 7; Shiga inhibitor: 4; Pf growth 96h: inconclusive; Sm TGR inh: 3%

How did Nc1nonc1-n1nnc(C(=O)N/N=C/c2ccccc2Cl)c1CN1CCOCC1 do in these assays?
NS1 function inh: -14%; Pf growth 48h: 1%; CHX counter: 1; Shiga inhibitor: -6; Pf growth 96h: 32%; Sm TGR inh: 6%

What do the screens show for `COCCOc1ccc(C(F)(F)F)cc1NC(=O)c1ccccc1`?
NS1 function inh: -7%; Pf growth 48h: 1%; CHX counter: -5; Shiga inhibitor: -9; Pf growth 96h: 0%; Sm TGR inh: 0%

How did COc1ccc(C(=O)c2oc3ccccc3c2NC(=O)c2nc(SC)ncc2Cl)cc1Cl do in these assays?
Sm TGR inh: 2%

Results for Nc1nonc1-n1nnc(C(=O)N/N=C/c2cccs2)c1-c1ccc2c(c1)OCO2 ?
NS1 function inh: -3%; Pf growth 48h: 0.93µM*; CHX counter: 5; Shiga inhibitor: 15; Pf growth 96h: 0.29µM*; Sm TGR inh: 2%

Results for CC(C)OCC(O)CN1CCNCC1 (centres undefined) ?
NS1 function inh: 2%; Pf growth 48h: 35%; CHX counter: -2; Shiga inhibitor: 27; Pf growth 96h: 29%; Sm TGR inh: 12%

Results for S=c1nc(SCc2ccccc2)[nH]c2ccccc12 ?
Pf growth 48h: -6%; CHX counter: 9; Shiga inhibitor: 11; Pf growth 96h: 1.7µM*; Sm TGR inh: -24%

How did N/C(Cc1ccc([N+](=O)[O-])cc1)=N\OC(=O)c1ccc2ccccc2c1 do in these assays?
NS1 function inh: -92%; CHX counter: 45*; Shiga inhibitor: 131*; Pf growth 96h: -15%; Sm TGR inh: -4%

How did O=C(Nc1cccc(-n2cccn2)c1)C1CCCN(Cc2ccc(C#CCCO)cc2)C1 (centres undefined) do in these assays?
NS1 function inh: 5%; Pf growth 48h: 10µM*; CHX counter: -4; Shiga inhibitor: -4; Pf growth 96h: 36%; Sm TGR inh: -20%

How did COc1nc(SCC(=O)Nc2ccccc2Cl)nc(N(C)C)n1 do in these assays?
NS1 function inh: -32%; Pf growth 48h: 10%; CHX counter: 18*; Shiga inhibitor: 40; Pf growth 96h: 5%; Sm TGR inh: 5%

What do the screens show for `COc1ccc(C(=O)c2c(C)c3ccccc3n2CC(O)CNC(C)C)cc1` (centres undefined)?
NS1 function inh: -9%; Pf growth 48h: 12µM*; CHX counter: -7; Shiga inhibitor: -12; Pf growth 96h: inconclusive; Sm TGR inh: -2%

How did COC(=O)c1sc(S(=O)(=O)NC(Cc2ccccc2)C(=O)O)c(C(=O)OC)c1C (centres undefined) do in these assays?
Pf growth 48h: 1%; Pf growth 96h: -7%; Sm TGR inh: inconclusive

How did COc1cccc(C2C(C(=O)Nc3ccccc3)=C(C)N=c3s/c(=C/c4ccc(OCC(=O)O)cc4)c(=O)n32)c1 (centres undefined) do in these assays?
NS1 function inh: inconclusive; Pf growth 48h: 7.4µM*; CHX counter: -5; Shiga inhibitor: -13; Pf growth 96h: 1.2µM*; Sm TGR inh: -6%

Results for Cn1c(=O)c2c(nc(CN3CCc4ccccc4C3)n2Cc2cccc(Cl)c2)n(C)c1=O ?
NS1 function inh: -143%; Pf growth 48h: 3.3µM*; CHX counter: -3; Shiga inhibitor: -7; Pf growth 96h: 1.9µM*; Sm TGR inh: 0%

What do the screens show for `CC(NC(=O)CCl)c1ccccc1Br` (centres undefined)?
NS1 function inh: 2%; Pf growth 48h: 1.5µM*; CHX counter: 7; Shiga inhibitor: -1; Pf growth 96h: 1.5µM*; Sm TGR inh: 16µM*

Results for Cc1ccc(C(=O)Nc2ccc3c(c2)OCCO3)c(Cl)c1 ?
NS1 function inh: -17%; Pf growth 48h: 154%; CHX counter: -2; Shiga inhibitor: 4; Pf growth 96h: 32%; Sm TGR inh: -24%

What do the screens show for `C=CCOc1cccc(C2C(C(=O)c3ccc(C)o3)=C(O)C(=O)N2Cc2ccncc2)c1` (centres undefined)?
NS1 function inh: -2%; Pf growth 48h: 11%; CHX counter: -3; Shiga inhibitor: 2; Pf growth 96h: 189%; Sm TGR inh: inconclusive

Results for Cc1cc2cc(CCNC(=O)C3c4ccccc4Oc4ccccc43)c(=O)[nH]c2cc1C ?
NS1 function inh: 10%; Pf growth 48h: 7%; CHX counter: -5; Shiga inhibitor: -16; Pf growth 96h: -15%; Sm TGR inh: -11%

What do the screens show for `CCOC(=O)c1[nH]c(COC(=O)CCCOc2ccccc2)c(C(=O)OCC)c1C`?
NS1 function inh: -4%; Pf growth 48h: 13µM*; CHX counter: 3; Shiga inhibitor: 1; Pf growth 96h: inconclusive; Sm TGR inh: -1%
